Screens deposited in PubChem by National Center for Advancing Translational Sciences (NCATS).
In the library only some 2.8% were active in any assay of this set; here they are far more common.
HEK293 viab = GF-AFC viability counterscreen for inhibitors of alpha-synuclein gene (SNCA) expression; HEK-293-SNCA-luc viability, GF-AFC fluorescence, 24 h; Potency, µM (titrated, usually from 57.1 µM), for the others: at the top dose activity change, negative = cytotoxicity, usual class: cytotoxic; actives 0.12% (n = 150,000);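 note: potency is the fitted concentration of half-maximal effect; 0% = DMSO-treated cells and -100% = medium-only wells without cells; nearly all actives have a fitted effect of over 30% in size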
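Cytotoxicity counterscreen: after 24 h compound treatment of genome-edited SNCA-luciferase HEK-293 cells, live-cell protease substrate GF-AFC read by fluorescence after 30 min; activity scaled between DMSO (0%) and medium-only (-100%), curves Hill-fitted.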
IP6K1 inhibitor = Primary qHTS assay for small molecule inhibitors of Inositol hexaphosphate kinase 1 (IP6K1). actives 0.81% (n = 140,000). IP6K1 kinase, ADP-Glo luminescence, 2 h; stronger effect = lower value. activity change, % (series mostly up to about 58 µM); in the data active = activity change below about -25%; note: % is set by controls: 0 for no effect and ±100 for the full control effect
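ADP-Glo luminescence measures ADP made by human IP6K1 during a 2 h RT reaction with ATP/IP6 (mix at 1.3 mM/130 uM); top library doses 57.5 and 19.1 uM final.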
KDM5B inhibitor = Primary screen for KDM5B Histone Demethylases FDH-coupled qHTS | Lysine-specific demethylase 5B (Homo sapiens), Q9UGL1 | KDM5B demethylase, FDH-coupled NADH fluorescence (FDH is formaldehyde dehydrogenase) | Potency, µM (top dose mostly 57.7 µM), hits mostly inhibitors | actives 2.6% (n = 220,000) | AID 1347165, 2019; note: potency is the fitted concentration of half-maximal effect; 0% is about no effect; nearly all actives have a fitted effect of over 70% in size
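KDM5BΔAP (200 nM final) in 50 mM HEPES pH 7.5, 0.01% Tween-20 was preincubated 10 min at RT with compound over a concentration range. Substrate mix (H3K4me3 12.5 µM, α-KG 25 µM, Fe²⁺, ascorbate, NAD⁺, FDH) was added, and NADH fluorescence change over 30 min gave dose-response curves.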
SNCA expr inhib = Primary qHTS assay for inhibitors of alpha-synuclein gene (SNCA) expression; HEK-293 SNCA-luciferase knock-in, luminescence, 24 h; AID 1671194, 2021; actives 0.17% (n = 140,000); Potency, µM (highest dose often 57.2 µM), for the others: top-dose activity change, negative = inhibition, usual class: inhibitors;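 note: potency is the fitted concentration of half-maximal effect; plate controls were DMSO cells for no effect and cell-free wells for full effect; nearly all actives have a fitted effect of over 45% in size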
* hit, by the source's call; i = inactive; ? = inconclusive; . = no result shown; [ ] = remark or other dose. Unless noted, calls come from the whole dose curve; as a rule, active = well fitted curve in the direction sought with a large enough effect; inconclusive = small, poorly fitted or top-dose-only effect, or another doubt; inactive = no such curve, though single readings can be large; an effect the other way counts as inactive or inconclusive.

SMILES	HEK293 viab	IP6K1 inhibitor	KDM5B inhibitor	SNCA expr inhib
COc1cccc(-c2nc3cnccn3c2NCCC(=O)NC2CCCCCC2)c1	?	2	28µM*	19%
Cn1c(CNC(=O)c2ccc3nccn3c2)nc2cc(C(F)(F)F)ccc21	-5%	0	20µM*	-11%
COc1ccc(-c2ccc3nnc(CNC(=O)c4ccc(OC)cc4C)n3n2)cc1	-6%	13	28µM*	-13%
COc1cccc(-c2cc3c(=O)n(CCNC(=O)c4ccccc4Cl)ccn3n2)c1	-9%	-8	i	43%
CN(c1cc(=O)c2ccnc(N3CCOCC3)c2o1)C1CCOCC1	-6%[87.6 µM]	-17	?	-1%[87.6 µM]
N#Cc1cccc(-c2cn3c(n2)N(C(=O)c2ccccc2F)CCC3)c1	-7%	5	20µM*	4%
Cc1ccn2c(=O)cc(CSc3ccccc3NS(=O)(=O)c3ccc(C(C)C)cc3)nc2c1	.	.	i	.
COC(=O)c1c(SC)nc2ccccc2c1OCc1cc(C)ccc1C	6%	40	i	?
Cc1cc(=O)n(CC(=O)Nc2cccc(C(C)C)c2)c(N2CCc3ccccc3C2)n1	-8%	26	22µM*	2%
CN(C)C[C@@H]1CN(c2ncccn2)C[C@H]1NC(=O)COc1ccc(Cl)cc1	-14%	5	28µM*	0%
Cc1ccc(-c2ccc3nnc(CNC(=O)c4ccc(C)cc4C)n3n2)cc1	-6%	-2	13µM*	18%
COc1ccc(NC(=O)N2CC[C@H]3COC(=O)N3c3cc(C)ccc3C2)cc1	-1%[87.6 µM]	4	i	33%[87.6 µM]
COc1ccccc1-n1cc(C(=O)N2CCC3(CCNC(=O)CC3)CC2)cn1	2%	-11	i	44%
CC(C)c1noc(-c2cccn3c(CNC(=O)CCc4ccccc4)nnc23)n1	-8%	1	14µM*	1%
C[C@@H](NC(=O)c1ccc(Cl)cc1)c1c(-c2ccc(F)cc2)noc1C(=O)O	7%[87.6 µM]	-23	?	13%[87.6 µM]
O=C(c1cc(-c2ccccc2F)cc2c1OCCN2Cc1cccnc1)N1CC(O)C1	-2%[87.6 µM]	-15	40µM*	-9%[87.6 µM]
CN1C(=O)C(c2ccccc2)CC12CCN(C(=O)C1CCC1)CC2 (configuration not stated)	2%	-5	i	-16%
CCc1nc2ccc(C(=O)NCc3cccc(Br)c3)cc2nc1CC	?	10	?	61%
Cc1ccc(-c2ccc3nnc(CNC(=O)COc4ccccc4)n3n2)cc1	2%	-4	35µM*	7%
O=C1CC(c2noc(-c3ccc4c(c3)OCO4)n2)CN1c1ccc(F)cc1 (configuration not stated)	?	-7	28µM*	3%
O=C(NCc1ccnc2[nH]ccc12)c1cccc2[nH]ccc12	8%[87.6 µM]	16	?	102%[87.6 µM]
CN1CCN(c2ccc(NC(=O)c3ccc(F)cc3Cl)nc2)CC1	.	.	i	.
CCC(=O)N1CCC(O)(c2ccccc2)[C@H](N2CCCC2)C1 (some centres not stated)	-4%	18	?	32%
CCc1noc(-c2cccn3c(CNC(=O)CCC4CCCC4)nnc23)n1	12%	-5	28µM*	11%
CCOc1ccccc1C(=O)N1CCC(C(=O)c2ccc3c(c2)OCCO3)CC1	.	.	i	.
SMILES	HEK293 viab	IP6K1 inhibitor	KDM5B inhibitor	SNCA expr inhib
O=[S+]1([O-])NC2(CCN(CC3CCCC3)CC2)COc2ccccc21	-8%	15	79µM*	6%
COCCNC(=O)c1ccc2c(c1)N(C)C(CC(=O)Nc1ccc[nH]c1=O)CO2 (configuration not stated)	2%	3	28µM*	-8%
CN(C(=O)c1ccccc1Cl)C1CCCc2ccccc21 (configuration not stated)	-1%[87.6 µM]	-11	i	16%[87.6 µM]
C[N+](C)([O-])CCNc1ccc(NCC[N+](C)(C)[O-])c2c1C(=O)c1c(O)ccc(O)c1C2=O	-15%	.	.	-14%
CN1CCN(c2ccc(-c3nccc4c(=O)cc(N5CCOCC5)oc34)cn2)CC1	-22%[87.6 µM]	-17	?	33%[87.6 µM]
O=C1CCN(C(=O)C2CCC2)CCCC(C(=O)N2CCN(c3ccccn3)CC2)CCN1 (configuration not stated)	3%	3	22µM*	21%
O=C(O)Cc1c[nH]c2ccccc12	.	.	i	.
O=C(O)Cn1ccc2cc(OCCc3cccc(-c4ccccc4)c3)cnc21	5%[87.6 µM]	-15	?	1%[87.6 µM]
CCOc1ccc(C(=O)c2oc3ccccc3c2NC(=O)c2cc(-c3ccc(Cl)cc3)on2)cc1	8%	4	i	-14%
